Assay outcomes deposited in PubChem by several laboratories.
Compounds with a hit are over-represented: about 2.6% of the library has one in this group of screens.
MCL1-BIM inh = inhibitors of human MCL1 binding to BIM-BH3 peptide | GST-MCL1 / FITC-Bim-BH3 fluorescence polarization | inhibition, % at 10.9 µM | 320,000 compounds, 0.68% hits;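 active means inhibition above the mean inhibition of all tested compounds plus 3 SD, set per campaign, cut at about 40% in these data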;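 further: 0% = DMSO wells and 100% = unlabeled Bim-BH3 peptide control; higher means more loss of mP so more displacement of Bim peptide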
Target sequence (Q07820 whole entry, looked up): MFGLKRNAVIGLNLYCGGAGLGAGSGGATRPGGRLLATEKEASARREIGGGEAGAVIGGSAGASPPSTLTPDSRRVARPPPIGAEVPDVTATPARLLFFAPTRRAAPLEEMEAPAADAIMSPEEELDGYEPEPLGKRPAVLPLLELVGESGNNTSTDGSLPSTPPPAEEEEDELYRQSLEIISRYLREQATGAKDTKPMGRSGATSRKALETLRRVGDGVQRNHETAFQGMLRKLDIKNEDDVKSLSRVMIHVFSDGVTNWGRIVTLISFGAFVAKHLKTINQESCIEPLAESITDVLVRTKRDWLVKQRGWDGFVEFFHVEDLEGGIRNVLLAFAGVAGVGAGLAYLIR
Mcl1-Bid inh = disrupts binding of human Mcl-1 to Bid peptide | Q07820 | TR-FRET Mcl-1/Bid-Dy647 peptide binding, 1536-well | inhibition, % at 21.7 µM | 220,000 compounds, 0.97% hits | AID 1021;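 active means compounds that cut the binding signal by more than half at the single screening dose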;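 further: His-tagged Mcl-1 with europium anti-His antibody binding Bid BH3 peptide; 0% = Mcl-1 plus peptide wells and 100% = peptide-only wells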
Mcl-1 Bim block = human Bim-Mcl-1 interaction inhibition; Q07820; Bead-based flow cytometry, Bim peptide-Mcl-1 binding; inhibition, % at 10 µM; 190,000 compounds, 0.1% hits; AID 1009; in the data active means inhibition above about 40%;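 further: 0% = no compound tracer wells and 100% = peptide blocker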
eIF4E-4G inh = inhibitors of eIF4E and eIF4G interaction in translation initiation. P63073+Q04637. TR-FRET eIF4E-eIF4GI(517-606) binding, 2 h. inhibition, % at 21.7 µM. 220,000 compounds, 0.37% hits;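 active means inhibition above about 30%, limit read from the data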;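 further: 0% = full FRET control wells and 100% = background wells lacking eIF4GI fragment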
Mcl1-Noxa inh = Mcl-1/Noxa interaction inhibition. Q07820. TR-FRET Mcl-1/Noxa peptide binding, 2 h. inhibition, % at 21.7 µM. 220,000 compounds, 1.5% hits;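 active means compounds that cut the protein-peptide binding signal by more than 50% relative to plate controls in a single-dose test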;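 further: His-tagged Mcl-1 with rhodamine Noxa BH3 peptide and terbium anti-His antibody; 0% = Mcl-1 plus Noxa peptide wells and 100% = peptide-only wells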
14-3-3 Bad PPI = disrupts binding of bovine 14-3-3 zeta to phospho-Bad peptide. P63103. TR-FRET 14-3-3zeta/Dy647-pBad peptide displacement, 1 h. inhibition, % at 21.7 µM. 220,000 compounds, 0.71% hits. AID 781;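 active means inhibition above about 70%, limit read from the data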;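 further: 0% = full 14-3-3 plus peptide FRET controls and 100% = background without 14-3-3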
Target sequence (P63103 whole entry, looked up): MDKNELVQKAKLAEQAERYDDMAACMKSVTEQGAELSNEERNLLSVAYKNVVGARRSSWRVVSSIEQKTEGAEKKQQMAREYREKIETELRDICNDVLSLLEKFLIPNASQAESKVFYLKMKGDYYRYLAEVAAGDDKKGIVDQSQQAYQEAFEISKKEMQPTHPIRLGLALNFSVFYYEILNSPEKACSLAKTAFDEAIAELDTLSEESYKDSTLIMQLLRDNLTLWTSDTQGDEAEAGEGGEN
Starred values were filed as active, the others as inactive; / = no result given; [ ] = dose if it differs, or a comment.

SMILES	MCL1-BIM inh	Mcl1-Bid inh	Mcl-1 Bim block	eIF4E-4G inh	Mcl1-Noxa inh	14-3-3 Bad PPI
CC(NC(=O)Cc1ccc(NS(=O)(=O)c2cccc(C(F)(F)F)c2)cc1)c1ccccn1 (configuration not stated)	-3	/	/	/	/	/
CC1=Nc2cccc3cccc(c23)N1	25	-21	-3	19	93*	0
Nc1ccc2nc(-c3cc(Cl)c(N)c(Cl)c3)[nH]c2c1	7	-5	-2	39*[fluorescence artefact?]	-81	54
CC1(C)OC(=O)C(=Cc2ccc(-c3ccc(Cl)c(C(=O)O)c3)o2)C(=O)O1	1	-24	-1	5	26	17
CCN(CC)Cc1cc2[nH]c3c4ccc(Cl)cc4ncc3c2cc1OC	/	7	/	-1	63*	9
COc1c(-c2ccc(O)c(O)c2)oc2cc(O)cc(O)c2c1=O	-5	-61	/	-16	56*	8
COc1cc(NC(=O)COc2ccccc2[N+](=O)[O-])ccc1NC(=O)c1cccs1	/	16	-2	15	57*	74*
NC(=O)N1CCN(C(=O)c2ccco2)CC1	5	70*	-1	5	9	2
COc1ccc(O)c(-c2cn[nH]c2-c2cccs2)c1	-1	-16	-1	-4	55*	0
COCCN(CCOC)S(=O)(=O)c1ccc(C(=O)Nc2c(C)n(C)n(-c3ccccc3)c2=O)cc1	-3	-18	/	2	102*	-2
Cc1ccc(-n2cccc2/C=C2/C(=N)N3C(=NC2=O)SN=C3S(C)(=O)=O)cc1Cl	14	97*	12	28	116*	16
CCCCn1c(=N)n(CC(=O)c2ccc(OC)cc2)c2ccccc21	5	-3	/	83*	19	-4
O=C(O)c1ccc(NC2=C(Cl)C(=O)c3ccccc3C2=O)cc1	12	5	/	-2	53*	5
NCCCC[C@H]1CNC(=S)N1CCc1cccc(F)c1	8	-19	0	-1	7	-5
O=C(C[n+]1ccccc1)N/N=C/c1ccc(Cl)c(Cl)c1	-4	/	/	/	/	/
CCOC(=O)c1sc(NCCNc2nc(C)c(C(=O)OCC)s2)nc1C	2	/	/	/	/	/
CC(=O)n1cc(N(C(=O)CCl)c2ccc([N+](=O)[O-])cc2)c2ccccc21	5	-12	/	-1	-8	1
CCOc1ccc(/C=C/C(=O)Nc2ccc(N3CCOCC3)cc2)cc1	-6	101*	0	-2	-5	-3
Fc1cc2nc(-c3ccncc3)[nH]c2cc1F	2	71*	1	7	-9	16
COc1ccc(/C=C2/SC(=O)N(CCC(=O)Nc3ccc(S(=O)(=O)Nc4nccs4)cc3)C2=O)cc1	-7	42	-8	-3	96*	-6
NC(=O)c1ccsc1NC(=O)c1ccc2c(c1)CCCC2	-4	0	-1	4	10	-2
CCN=c1scc(C)n1/N=C/c1cc(Br)c(O)c(Br)c1	12	-4	-1	12	73*	8
CCOc1ccc(-c2nnc(SCC(=O)O)n2Cc2ccccc2)cc1	-8	/	/	/	/	/
CCCC(=O)OCCNc1cc(Sc2nccn2C)c2nonc2c1[N+](=O)[O-]	9	-56	-5	-9	21	-7
COC(=O)c1ccc(-c2nc3cc(Cl)c(N)cc3s2)cc1	1	91*	0	2	0	3
SMILES	MCL1-BIM inh	Mcl1-Bid inh	Mcl-1 Bim block	eIF4E-4G inh	Mcl1-Noxa inh	14-3-3 Bad PPI
COc1ccc(C(=O)NCc2nnc(SC)n2Cc2ccccc2)cc1	-5	-9	-4	1	-6	-7
CCOC(=O)CSC(=S)NC(=O)c1ccc(OC)cc1	15	-95	-7	15	56*	9
Cc1ccc(Nc2nc(N)c([N+](=O)[O-])c(N3CCOCC3)n2)cc1C	-7	-34	-24	1	-29	-2
COc1cc(/C=C2\SC(=O)N(CCN)C2=O)ccc1OS(=O)(=O)c1cc(C)ccc1C	/	-21	2	12	6	84*
CC(=O)c1ccc(NC(=O)Nc2ccncc2)cc1	2	-34	1	1	15	-1
CCN(CC)c1ccc(NC(=O)COC(=O)/C=C/c2nc3ccccc3s2)cc1	2	-3	0	-3	56*	-3
COc1ccccc1CNCC(=O)N1CC(=O)Nc2ccccc21	-1	28	-2	2	29	26
Cc1ccc(NC(=O)c2ccc(Cl)c(N3C(=O)C=CC3=O)c2)cc1	16	29	-8	15	57*	0
CCc1cc(C(=O)NCC(C)(C)N2CCOCC2)sc1C	17	/	/	/	/	/
O=C(Nc1ccc(C(=O)O)cc1)/C(=C\C=C\c1ccccc1)NC(=O)c1ccccc1Br	0	/	/	/	/	/
O=C1CN(S(=O)(=O)c2cccc(C(=O)O)c2)c2ccccc2N1	3	/	/	/	/	/
Cn1c(=S)[nH]c2scc(-c3cccs3)c2c1=O	/	-47	0	4	64*	-7
CCOc1ccccc1NC(=O)C(c1ccccc1)N1CCN(C(=O)c2ccco2)CC1 (configuration not stated)	3	/	/	/	/	/
COc1ccc(OC)c(C2Nc3c(Cl)ccc(C(=O)O)c3C3C=CCC32)c1 (configuration not stated)	26	-18	0	1	36	1
Cc1ccc(-c2nc(N/N=C/c3cccc([N+](=O)[O-])c3)c3ccccc3n2)cc1	8	60*	-2	-21	54*	51
CCOC(=O)c1cc2c(=O)n3cccc(C)c3nc2n(Cc2ccco2)c1=NC(=O)c1cccnc1	/	-14	13	22	69*	-6
O=C(c1ccc([N+](=O)[O-])cc1)N1CCN(Cc2ccccc2)CC1	5	-13	-1	1	2	-15
CCc1nnc(NC(=O)c2ccc(-c3ccccc3Cl)o2)s1	5	53*	1	-23	20	18
O=C(Nc1ncccc1O)c1ccc(S(=O)(=O)Nc2ccccc2)cc1	3	/	/	/	/	/
CN1c2ccsc2C(O)=C(C(=S)Nc2ccccc2)S1(=O)=O	17	21	-7	6	20	24
Cc1ccc(N2CCN(S(=O)(=O)c3ccc4c(c3)oc(=O)n4C)CC2C)cc1 (configuration not stated)	19	/	/	/	/	/
COc1ccc(NC(=O)CN(C)C(=O)c2cc(CN3C(=O)c4ccccc4C3=O)ccc2OC)cc1	-9	/	/	/	/	/
O=C1CC(=O)N(CCc2ccccc2)C(=O)N1CCc1ccccc1	-70	9	0	0	13	6
COc1cc(C=O)cc(OC)c1OS(=O)(=O)c1ccc(NC(C)=O)cc1	4	21	0	7	52*	5
CC1CC(C)CN(CC(C)(C)NS(=O)(=O)c2ccccc2)C1 (configuration not stated)	-3	17	0	3	11	77*
CCN1C(=O)N/C(=C/c2cc(C)n(Cc3ccccc3)c2C)C1=O	3	-71	-5	20	8	-8
O=C(Nc1ccc(S(=O)(=O)Nc2nccs2)cc1)c1cccc(N2C(=O)c3ccccc3C2=O)c1	2	-98	-1	-4	53*	-6
